{
  "source": "the supplement of paper PMC12636033",
  "note": "± gives the standard deviation of the averaged measurements. The full ranking holds about 33,000 sequences; the median of “E-score (rank enrichment, -0.5 to 0.5)” is about -0.0028, and the highest 2% start at about 0.23. The list comes from a sample in which the highest values are over-represented; it also holds similar and randomly drawn sequences.",
  "data": [
    {"tested_on": "2Sb-muMax20 (muMax20 with two 1,3-bis(methyl)benzene Cys staples, A13C/A17C and Q88C/A92C, C-terminal Lys)", "assay": "PBM 8-mer E-score (E-score (rank enrichment, -0.5 to 0.5)); higher = stronger preferential binding", "description": "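Protein binding microarray (universal PBM chip covering all 10-mers in fixed probe flanks) with chemically synthesized human Max(13-93) bHLH-LZ analogs (not full-length Max) bearing noncanonical residues (hArg, Tha, Aib, Nle at 65) and aromatic Cys staples. Read-out per 8-mer (and its reverse complement): E-score (rank-based enrichment, -0.5 to 0.5) and Z-score of median probe intensity.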", "values": [
      {"sequence": "GACTTTCC", "PBM 8-mer E-score": "-0.0524 ± 0.043"},
      {"sequence": "ACGTGGGC", "PBM 8-mer E-score": "0.169 ± 0.022"},
      {"sequence": "ATCTGTCA", "PBM 8-mer E-score": "0.236 ± 0.0051"},
      {"sequence": "ATGGTGCA", "PBM 8-mer E-score": "0.196 ± 0.05"},
      {"sequence": "CAAGTAAA", "PBM 8-mer E-score": "0.114 ± 0.018"},
      {"sequence": "ACGCACAG", "PBM 8-mer E-score": "-0.146 ± 0.017"},
      {"sequence": "ACTATATG", "PBM 8-mer E-score": "0.143 ± 0.052"},
      {"sequence": "ACCGCTTC", "PBM 8-mer E-score": "-0.17 ± 0.019"},
      {"sequence": "GAGACCCA", "PBM 8-mer E-score": "-0.107 ± 0.056"},
      {"sequence": "CCCCACCA", "PBM 8-mer E-score": "0.162 ± 0.035"},
      {"sequence": "CTGCACGC", "PBM 8-mer E-score": "0.0673 ± 0.012"},
      {"sequence": "ACCCATTA", "PBM 8-mer E-score": "0.161 ± 0.015"},
      {"sequence": "GAAATACA", "PBM 8-mer E-score": "-0.0423 ± 0.015"},
      {"sequence": "CGTATCTA", "PBM 8-mer E-score": "-0.126 ± 0.083"},
      {"sequence": "ATAGGCAG", "PBM 8-mer E-score": "0.165 ± 0.037"},
      {"sequence": "GAATAACA", "PBM 8-mer E-score": "0.186 ± 0.011"},
      {"sequence": "GCGTATGA", "PBM 8-mer E-score": "0.0375 ± 0.06"},
      {"sequence": "CCTCCGTC", "PBM 8-mer E-score": "0.0056 ± 0.021"},
      {"sequence": "CTTGTACA", "PBM 8-mer E-score": "0.0642 ± 0.09"},
      {"sequence": "ATCTAGGG", "PBM 8-mer E-score": "0.171 ± 0.013"},
      {"sequence": "AGTTAATG", "PBM 8-mer E-score": "0.232 ± 0.025"},
      {"sequence": "CCATCTTC", "PBM 8-mer E-score": "0.0281 ± 0.036"},
      {"sequence": "CCACTTAA", "PBM 8-mer E-score": "0.0781 ± 0.04"},
      {"sequence": "AGACAATG", "PBM 8-mer E-score": "-0.0359 ± 0.045"},
      {"sequence": "ACAACCCC", "PBM 8-mer E-score": "0.237 ± 0.088"},
      {"sequence": "AGGTCAGG", "PBM 8-mer E-score": "-0.187 ± 0.011"},
      {"sequence": "ATAACATA", "PBM 8-mer E-score": "0.2304 ± 0.0015"},
      {"sequence": "CCTAGAGC", "PBM 8-mer E-score": "-0.0448 ± 0.0096"},
      {"sequence": "CGGCGCCG", "PBM 8-mer E-score": "-0.0151 ± 0.033"},
      {"sequence": "ATGCATAA", "PBM 8-mer E-score": "0.213 ± 0.023"},
      {"sequence": "ACGACTAC", "PBM 8-mer E-score": "-0.086 ± 0.0098"},
      {"sequence": "CCCCCGCC", "PBM 8-mer E-score": "-0.0601 ± 0.073"},
      {"sequence": "AAATTATA", "PBM 8-mer E-score": "0.253 ± 0.069"},
      {"sequence": "CTTGGAAC", "PBM 8-mer E-score": "0.128 ± 0.018"},
      {"sequence": "CATTGCTA", "PBM 8-mer E-score": "0.102 ± 0.021"},
      {"sequence": "ACAAAACG", "PBM 8-mer E-score": "0.262 ± 0.006"},
      {"sequence": "ATATATTA", "PBM 8-mer E-score": "0.241 ± 0.036"},
      {"sequence": "TCACTGAA", "PBM 8-mer E-score": "0.0386 ± 0.03"},
      {"sequence": "ACATTCTC", "PBM 8-mer E-score": "-0.0346 ± 0.019"},
      {"sequence": "CAAGGGAA", "PBM 8-mer E-score": "-0.0769 ± 0.018"},
      {"sequence": "GGTCAATA", "PBM 8-mer E-score": "0.238 ± 0.015"},
      {"sequence": "ATTAATGC", "PBM 8-mer E-score": "0.147 ± 0.069"},
      {"sequence": "CGACCAAG", "PBM 8-mer E-score": "-0.128 ± 0.0088"},
      {"sequence": "ATGCACTG", "PBM 8-mer E-score": "0.062 ± 9.2e-05"},
      {"sequence": "CGAATCAG", "PBM 8-mer E-score": "-0.163 ± 0.065"},
      {"sequence": "ATATGCCG", "PBM 8-mer E-score": "-0.076 ± 0.083"},
      {"sequence": "GGACACAA", "PBM 8-mer E-score": "0.238 ± 0.045"},
      {"sequence": "ACGATAGG", "PBM 8-mer E-score": "0.245 ± 0.015"},
      {"sequence": "TCCTACGA", "PBM 8-mer E-score": "-0.0774 ± 0.011"},
      {"sequence": "AAAGCGGA", "PBM 8-mer E-score": "0.0459 ± 0.0043"},
      {"sequence": "TGAATTAA", "PBM 8-mer E-score": "0.255 ± 0.0052"},
      {"sequence": "CACTCCGG", "PBM 8-mer E-score": "-0.0338 ± 0.0072"},
      {"sequence": "CAATGAGC", "PBM 8-mer E-score": "-0.0934 ± 0.018"},
      {"sequence": "ATACAACG", "PBM 8-mer E-score": "0.252 ± 0.027"},
      {"sequence": "AAACACGC", "PBM 8-mer E-score": "0.0985 ± 0.012"},
      {"sequence": "CTATCTTC", "PBM 8-mer E-score": "0.0336 ± 0.054"},
      {"sequence": "GCACACGA", "PBM 8-mer E-score": "-0.00209 ± 0.0015"},
      {"sequence": "GACAACAC", "PBM 8-mer E-score": "-0.0706 ± 0.0054"},
      {"sequence": "TATACAAA", "PBM 8-mer E-score": "0.176 ± 0.037"},
      {"sequence": "CACGCGTG", "PBM 8-mer E-score": "0.303 ± 0.039"},
      {"sequence": "ACCCCTCC", "PBM 8-mer E-score": "0.258 ± 0.052"},
      {"sequence": "TTCAGGAA", "PBM 8-mer E-score": "-0.0598 ± 0.038"},
      {"sequence": "GCCGTCAA", "PBM 8-mer E-score": "-0.0475 ± 0.027"},
      {"sequence": "GACATTAA", "PBM 8-mer E-score": "0.0446 ± 0.036"},
      {"sequence": "AAATAGAT", "PBM 8-mer E-score": "0.24 ± 0.044"},
      {"sequence": "CTCCCCAC", "PBM 8-mer E-score": "0.292 ± 0.041"},
      {"sequence": "GCGTGCAC", "PBM 8-mer E-score": "0.164 ± 0.039"},
      {"sequence": "CACCTCAA", "PBM 8-mer E-score": "-0.0623 ± 0.06"},
      {"sequence": "AAAATGCA", "PBM 8-mer E-score": "0.127 ± 0.02"},
      {"sequence": "ACCGCCAC", "PBM 8-mer E-score": "-0.106 ± 0.0018"},
      {"sequence": "ACGTGGTA", "PBM 8-mer E-score": "0.216 ± 0.024"},
      {"sequence": "ACCACGCG", "PBM 8-mer E-score": "0.283 ± 0.02"},
      {"sequence": "AATGGGGA", "PBM 8-mer E-score": "0.143 ± 0.0043"},
      {"sequence": "CTATTAAA", "PBM 8-mer E-score": "0.125 ± 0.055"},
      {"sequence": "CGGTATTA", "PBM 8-mer E-score": "-0.1001 ± 0.00022"},
      {"sequence": "CCTCACTA", "PBM 8-mer E-score": "0.127 ± 0.035"},
      {"sequence": "CGACATTC", "PBM 8-mer E-score": "-0.0236 ± 0.057"},
      {"sequence": "CCCAACTA", "PBM 8-mer E-score": "0.242 ± 0.0045"},
      {"sequence": "CAAAATAG", "PBM 8-mer E-score": "0.0583 ± 0.12"},
      {"sequence": "AATTTTCC", "PBM 8-mer E-score": "0.085 ± 0.0046"},
      {"sequence": "AGCGATCG", "PBM 8-mer E-score": "0.235 ± 0.0084"},
      {"sequence": "ATACAGTA", "PBM 8-mer E-score": "0.223 ± 0.018"},
      {"sequence": "CCCTCCCC", "PBM 8-mer E-score": "0.157 ± 0.25"},
      {"sequence": "AGGGGCAT", "PBM 8-mer E-score": "0.272 ± 0.028"},
      {"sequence": "CATGTTCG", "PBM 8-mer E-score": "0.00518 ± 0.06"},
      {"sequence": "CAGCTCAG", "PBM 8-mer E-score": "-0.0712 ± 0.0083"},
      {"sequence": "GAAAGCTC", "PBM 8-mer E-score": "-0.175 ± 0.051"},
      {"sequence": "AACGTGAC", "PBM 8-mer E-score": "0.128 ± 0.0036"},
      {"sequence": "ATAACTTC", "PBM 8-mer E-score": "0.1632 ± 0.00065"},
      {"sequence": "CCTACCCG", "PBM 8-mer E-score": "-0.0857 ± 0.0032"},
      {"sequence": "CAACACAA", "PBM 8-mer E-score": "0.0293 ± 0.052"},
      {"sequence": "GCGACATA", "PBM 8-mer E-score": "-0.0543 ± 0.01"},
      {"sequence": "TGGGGAAA", "PBM 8-mer E-score": "0.314 ± 0.049"},
      {"sequence": "TGAAGAAA", "PBM 8-mer E-score": "-0.0313 ± 0.065"}
    ]}
  ]
}
